Test results taken from the supplement of paper PMC10849652.
About 7,900 targets were measured; listed, in parts, are those with a hit and a random draw of the rest. About 0.6% of all pairs of compound and target were hits. Unmarked numbers belong to inactive results.

Assays:
Experiment in all cases: log2 fold change, soluble protein after heating vs DMSO (PISA); higher = thermal stabilisation; K562 cells, 10 uM, 30 min; active = over 0.2 and 3.5 SD of the protein, either way, in both replicates (recomputed)
[1] = compound: COC1=CC=C(C=C1)CN2C=CC3=C2C=C(C=C3)C(=O)NO
Outline: (§1)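 K562 cells (2×10^6 cells/mL) were treated with 10 μM compound for 30 min, and aliquots were heated for 3 min over 48°C-58°C. Pooled aliquots were extracted in PBS with 0.5% NP-40 at 4°C, and the supernatant after 21,000xg for 90 min was measured by TMTpro 16plex LC-MS/MS with channel sums equalised. Reported thermal stability, relative to control samples and from duplicates, is a log2 fold change.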

filanesib = compound: CON(C)C(=O)N1N=C(c2cc(F)ccc2F)S[C@@]1(CCCN)c1ccccc1 [filanesib]
Outline: as §1

zotarolimus = compound: CO[C@H]1C[C@@H]2CC[C@@H](C)[C@@](O)(O2)C(=O)C(=O)N2CCCC[C@H]2C(=O)O[C@H]([C@H](C)C[C@@H]2CC[C@H](n3cnnn3)[C@H](OC)C2)CC(=O)[C@H](C)/C=C(\C)[C@@H](O)[C@@H](OC)C(=O)[C@H](C)C[C@H](C)/C=C/C=C/C=C/1C [zotarolimus]
Outline: as §1

idasanutlin = compound: COc1cc(C(=O)O)ccc1NC(=O)[C@@H]1N[C@@H](CC(C)(C)C)[C@](C#N)(c2ccc(Cl)cc2F)[C@H]1c1cccc(Cl)c1F [idasanutlin]
Outline: as §1

alisertib = compound: COc1cc(Nc2ncc3c(n2)-c2ccc(Cl)cc2C(c2c(F)cccc2OC)=NC3)ccc1C(=O)O [alisertib]
Outline: as §1

[2] = compound: COc1cc2nc(-c3cc(F)ccc3O)nc(N[C@@H]3CNC[C@H]3C(C)(C)O)c2cc1OC
Outline: as §1

gefitinib = compound: COc1cc2ncnc(Nc3ccc(F)c(Cl)c3)c2cc1OCCCN1CCOCC1 [gefitinib]
Outline: as §1

[3] = compound: COc1cccc2cc(-c3nc([C@H]4CC[C@H](C(=O)O)CC4)n4ncnc(N)c34)[nH]c12
Outline: as §1

lapatinib = compound: CS(=O)(=O)CCNCc1ccc(-c2ccc3ncnc(Nc4ccc(OCc5cccc(F)c5)c(Cl)c4)c3c2)o1 [lapatinib]
Outline: as §1

pictilisib = compound: CS(=O)(=O)N1CCN(Cc2cc3nc(-c4cccc5[nH]ncc45)nc(N4CCOCC4)c3s2)CC1 [pictilisib]
Outline: as §1

[4] = compound: CS(=O)(=O)c1ccc(-c2cnc(N)c(C(=O)Nc3ccccc3)n2)cc1
Outline: as §1

crizotinib = compound: C[C@@H](Oc1cc(-c2cnn(C3CCNCC3)c2)cnc1N)c1c(Cl)ccc(F)c1Cl [crizotinib]
Outline: as §1

[5] = compound: C[C@@H]1COCCN1C2=NC(=NC(=C2)C3(CC3)S(=O)(=O)C)C4=C5C=CNC5=CC=C4
Outline: as §1

[6] = compound: C[C@H](C1=CC=C(C=C1)C(=O)NC2=C3C=CNC3=NC=C2)N
Outline: as §1

duvelisib = compound: C[C@H](Nc1ncnc2nc[nH]c12)c1cc2cccc(Cl)c2c(=O)n1-c1ccccc1 [duvelisib]
Outline: as §1

gandotinib = compound: Cc1cc(Nc2cc(CN3CCOCC3)c3nc(C)c(Cc4ccc(Cl)cc4F)n3n2)n[nH]1 [gandotinib]
Outline: as §1

tozasertib = compound: Cc1cc(Nc2cc(N3CCN(C)CC3)nc(Sc3ccc(NC(=O)C4CC4)cc3)n2)n[nH]1 [tozasertib]
Outline: as §1

[7] = compound: Cc1cc(SCc2sc(-c3ccc(C(F)(F)F)cc3)nc2C)ccc1OCC(=O)O
Outline: as §1

doramapimod = compound: Cc1ccc(-n2nc(C(C)(C)C)cc2NC(=O)Nc2ccc(OCCN3CCOCC3)c3ccccc23)cc1 [doramapimod]
Outline: as §1

ispinesib = compound: Cc1ccc(C(=O)N(CCCN)[C@@H](c2nc3cc(Cl)ccc3c(=O)n2Cc2ccccc2)C(C)C)cc1 [ispinesib]
Outline: as §1

Chain of UniProt Q15436 (Q15436 whole entry, looked up): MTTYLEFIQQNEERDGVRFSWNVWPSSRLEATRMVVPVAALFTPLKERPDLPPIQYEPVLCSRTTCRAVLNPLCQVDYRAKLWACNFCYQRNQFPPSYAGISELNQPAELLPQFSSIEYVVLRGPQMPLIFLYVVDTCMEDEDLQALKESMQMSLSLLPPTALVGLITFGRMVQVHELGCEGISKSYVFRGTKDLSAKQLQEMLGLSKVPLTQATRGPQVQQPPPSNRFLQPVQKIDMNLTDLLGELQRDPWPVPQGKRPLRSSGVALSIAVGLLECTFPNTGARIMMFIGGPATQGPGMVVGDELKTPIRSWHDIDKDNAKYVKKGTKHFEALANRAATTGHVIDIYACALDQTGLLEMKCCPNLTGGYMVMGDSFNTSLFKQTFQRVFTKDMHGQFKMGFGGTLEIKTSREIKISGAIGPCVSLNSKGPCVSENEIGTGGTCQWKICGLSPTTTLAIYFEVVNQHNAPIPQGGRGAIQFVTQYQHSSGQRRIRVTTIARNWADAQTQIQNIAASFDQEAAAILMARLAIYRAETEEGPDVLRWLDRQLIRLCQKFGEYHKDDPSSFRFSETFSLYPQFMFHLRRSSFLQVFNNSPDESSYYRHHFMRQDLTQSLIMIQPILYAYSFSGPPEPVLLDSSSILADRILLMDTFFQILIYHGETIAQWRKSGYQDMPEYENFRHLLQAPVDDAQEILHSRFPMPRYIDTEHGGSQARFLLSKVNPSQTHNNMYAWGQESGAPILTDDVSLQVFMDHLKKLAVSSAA
Chain of UniProt Q9H2X9 (Q9H2X9 whole entry, looked up): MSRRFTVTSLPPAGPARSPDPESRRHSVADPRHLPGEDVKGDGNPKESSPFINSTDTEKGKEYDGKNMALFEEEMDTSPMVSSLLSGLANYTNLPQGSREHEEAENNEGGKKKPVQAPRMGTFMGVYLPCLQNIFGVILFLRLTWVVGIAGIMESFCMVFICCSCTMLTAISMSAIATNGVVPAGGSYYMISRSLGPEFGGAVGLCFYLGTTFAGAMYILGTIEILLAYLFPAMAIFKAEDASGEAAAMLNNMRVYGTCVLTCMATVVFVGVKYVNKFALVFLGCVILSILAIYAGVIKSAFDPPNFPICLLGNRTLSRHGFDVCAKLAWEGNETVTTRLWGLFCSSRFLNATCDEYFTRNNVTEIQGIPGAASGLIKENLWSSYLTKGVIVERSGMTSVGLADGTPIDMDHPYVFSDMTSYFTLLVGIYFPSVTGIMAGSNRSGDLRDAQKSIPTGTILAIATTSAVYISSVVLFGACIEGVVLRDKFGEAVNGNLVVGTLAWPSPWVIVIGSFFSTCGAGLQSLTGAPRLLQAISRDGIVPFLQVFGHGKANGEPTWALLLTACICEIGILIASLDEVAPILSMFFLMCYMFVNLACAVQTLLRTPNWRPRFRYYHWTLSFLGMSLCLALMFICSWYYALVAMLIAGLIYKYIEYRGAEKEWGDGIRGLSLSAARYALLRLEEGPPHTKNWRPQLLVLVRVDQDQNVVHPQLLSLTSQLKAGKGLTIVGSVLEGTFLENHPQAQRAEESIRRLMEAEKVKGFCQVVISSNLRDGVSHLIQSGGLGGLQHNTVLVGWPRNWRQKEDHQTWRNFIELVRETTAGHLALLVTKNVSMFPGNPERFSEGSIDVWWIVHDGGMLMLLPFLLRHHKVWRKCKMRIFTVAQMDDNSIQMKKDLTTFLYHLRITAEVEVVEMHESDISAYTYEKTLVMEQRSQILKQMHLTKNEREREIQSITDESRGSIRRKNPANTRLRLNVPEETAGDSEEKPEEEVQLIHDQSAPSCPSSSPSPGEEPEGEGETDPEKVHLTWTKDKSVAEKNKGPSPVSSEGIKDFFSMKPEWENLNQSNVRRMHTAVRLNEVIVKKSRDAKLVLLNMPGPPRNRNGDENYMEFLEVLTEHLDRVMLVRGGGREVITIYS
Chain of UniProt Q8WZA2 (Q8WZA2 whole entry, looked up): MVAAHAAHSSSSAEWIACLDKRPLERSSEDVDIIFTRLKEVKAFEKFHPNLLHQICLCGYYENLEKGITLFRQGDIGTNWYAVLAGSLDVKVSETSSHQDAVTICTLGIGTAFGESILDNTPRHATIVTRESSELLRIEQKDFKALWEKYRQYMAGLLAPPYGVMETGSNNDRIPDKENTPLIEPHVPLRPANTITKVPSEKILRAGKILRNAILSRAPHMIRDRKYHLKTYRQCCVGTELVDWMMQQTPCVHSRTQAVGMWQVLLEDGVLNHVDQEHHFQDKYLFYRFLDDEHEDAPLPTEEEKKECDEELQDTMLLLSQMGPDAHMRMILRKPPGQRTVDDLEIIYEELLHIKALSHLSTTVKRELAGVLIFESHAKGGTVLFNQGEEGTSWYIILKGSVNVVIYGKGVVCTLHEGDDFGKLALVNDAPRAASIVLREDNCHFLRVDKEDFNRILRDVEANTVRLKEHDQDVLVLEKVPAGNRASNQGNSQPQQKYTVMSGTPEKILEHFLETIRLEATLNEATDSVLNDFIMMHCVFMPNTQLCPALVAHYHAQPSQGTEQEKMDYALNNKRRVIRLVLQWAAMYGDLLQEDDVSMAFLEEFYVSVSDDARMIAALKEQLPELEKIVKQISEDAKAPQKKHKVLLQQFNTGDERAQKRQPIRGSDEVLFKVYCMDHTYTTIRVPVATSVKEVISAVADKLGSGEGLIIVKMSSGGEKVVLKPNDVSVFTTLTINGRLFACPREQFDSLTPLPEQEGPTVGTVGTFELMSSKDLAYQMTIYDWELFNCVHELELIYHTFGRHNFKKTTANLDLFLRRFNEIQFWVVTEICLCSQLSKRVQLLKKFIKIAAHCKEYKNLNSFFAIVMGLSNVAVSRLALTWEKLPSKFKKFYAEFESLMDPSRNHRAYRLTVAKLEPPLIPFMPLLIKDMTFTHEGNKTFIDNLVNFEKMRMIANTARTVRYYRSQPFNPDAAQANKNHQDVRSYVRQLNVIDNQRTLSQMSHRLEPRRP
Chain of UniProt O00584 (O00584 whole entry, looked up): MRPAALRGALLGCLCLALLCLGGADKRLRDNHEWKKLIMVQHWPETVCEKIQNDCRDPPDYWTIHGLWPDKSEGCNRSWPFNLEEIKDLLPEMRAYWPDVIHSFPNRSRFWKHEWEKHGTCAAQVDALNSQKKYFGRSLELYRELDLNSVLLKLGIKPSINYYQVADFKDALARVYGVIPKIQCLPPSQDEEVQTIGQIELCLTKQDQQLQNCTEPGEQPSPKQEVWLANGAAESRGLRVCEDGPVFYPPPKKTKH
Chain of UniProt Q5VUM1 (Q5VUM1 whole entry, looked up): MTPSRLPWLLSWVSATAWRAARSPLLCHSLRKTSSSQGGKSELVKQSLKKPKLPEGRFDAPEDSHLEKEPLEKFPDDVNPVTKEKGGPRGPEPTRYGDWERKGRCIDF
Chain of UniProt Q9NX18 (Q9NX18 whole entry, looked up): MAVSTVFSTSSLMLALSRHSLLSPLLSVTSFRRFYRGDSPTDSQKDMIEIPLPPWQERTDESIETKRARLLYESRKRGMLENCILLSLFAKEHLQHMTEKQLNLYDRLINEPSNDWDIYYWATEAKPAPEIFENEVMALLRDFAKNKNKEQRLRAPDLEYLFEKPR
Chain of UniProt Q8IXJ6 (Q8IXJ6 whole entry, looked up): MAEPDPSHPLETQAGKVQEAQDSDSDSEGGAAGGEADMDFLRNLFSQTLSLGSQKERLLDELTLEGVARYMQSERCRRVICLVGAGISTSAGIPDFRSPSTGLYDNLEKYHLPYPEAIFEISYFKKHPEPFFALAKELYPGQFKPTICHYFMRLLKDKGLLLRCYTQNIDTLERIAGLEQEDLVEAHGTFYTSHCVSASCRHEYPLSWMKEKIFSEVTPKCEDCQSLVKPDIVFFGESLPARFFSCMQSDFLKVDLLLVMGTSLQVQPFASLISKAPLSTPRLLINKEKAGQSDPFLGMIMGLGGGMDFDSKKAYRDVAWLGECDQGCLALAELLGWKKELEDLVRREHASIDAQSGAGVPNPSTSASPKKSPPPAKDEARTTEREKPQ
Chain of UniProt O75446 (O75446 whole entry, looked up): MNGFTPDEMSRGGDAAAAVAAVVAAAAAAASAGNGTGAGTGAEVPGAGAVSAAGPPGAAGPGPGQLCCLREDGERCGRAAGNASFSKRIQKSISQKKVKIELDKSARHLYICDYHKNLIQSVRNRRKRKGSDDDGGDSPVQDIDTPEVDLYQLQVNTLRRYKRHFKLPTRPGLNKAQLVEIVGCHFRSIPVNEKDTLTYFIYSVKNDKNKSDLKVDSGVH

Row | Target | log2 fold change [1] | log2 fold change (filanesib) | log2 fold change (zotarolimus) | log2 fold change (idasanutlin) | log2 fold change (alisertib) | log2 fold change [2] | log2 fold change (gefitinib) | log2 fold change [3] | log2 fold change (lapatinib) | log2 fold change (pictilisib) | log2 fold change [4] | log2 fold change (crizotinib) | log2 fold change [5] | log2 fold change [6] | log2 fold change (duvelisib) | log2 fold change (gandotinib) | log2 fold change (tozasertib) | log2 fold change [7] | log2 fold change (doramapimod) | log2 fold change (ispinesib)
1 | RPS3A (UniProt P61247) | -0.112 | 0.117 | 0.006 | 0.069 | -0.052 | -0.009 | -0.06 | -0.152 | 0.053 | -0.078 | -0.064 | 0.022 | -0.182 | 0.196 | -0.09 | 0.175 | 0.016 | 0.029 | 0.044 | -0.072
2 | SEC23A (UniProt Q15436) | 0.024 | 0.013 | 0.025 | -0.026 | -0.027 | 0.043 | 0.007 | 0.01 | -0.045 | 0.049 | 0.001 | -0.016 | 0.061 | -0.102 | 0.017 | -0.109 | 0.021 | 0.03 | -0.092 | 0.023
3 | RBM26 isoform 2 (UniProt Q5T8P6) | 0.086 | -0.071 | 0.03 | -0.025 | 0.093 | -0.045 | 0.064 | 0.009 | 0.034 | 0.059 | -0.012 | 0.03 | 0.374 | -0.154 | 0.022 | -0.056 | 0.036 | 0.136 | -0.036 | -0.089
4 | RAVER1 (UniProt E9PAU2) | 0.032 | -0.244 | 0.258 | 0.024 | 0.372 | -0.898 | 0.082 | -0.099 | 0.049 | -0.002 | 0.061 | 0.049 | 0.188 | -0.381 | 0.066 | -0.091 | 0.264 | 0.132 | 0.002 | -0.171
5 | RB1CC1 (UniProt Q8TDY2) | 0.435 (active) | -0.079 | 0.014 | -0.002 | -0.112 | 0.182 | -0.042 | -0.049 | 0.181 | 0.083 | 0.062 | 0.041 | -0.006 | 0.033 | -0.006 | 0.132 | -0.013 | 0.011 | 0.037 | -0.02
6 | SH3GL1 (UniProt Q99961) | 0.046 | -0.047 | 0.062 | 0 | 0.012 | 0 | -0.029 | -0.048 | -0.008 | -0.005 | 0.067 | -0.144 | 0.024 | 0.062 | 0.019 | -0.031 | 0.045 | 0.103 | 0.007 | -0.156
7 | RAPGEF4 (UniProt Q8WZA2) | 0.549 | 0.053 | -0.078 | 0.021 | -0.145 | – | – | 0.187 | – | – | 0.115 | 0.051 | 0.04 | -0.061 | 0.07 | – | -0.107 | -0.139 | 0.097 | –
8 | RABGAP1L isoform 5 (UniProt Q5R372) | 0.117 | 0.108 | -0.008 | 0.05 | -0.071 | 0.065 | -0.097 | 0.007 | -0.027 | – | 0.071 | 0.003 | 0.022 | 0.046 | 0.008 | – | -0.121 | -0.015 | -0.073 | –
9 | SDHAF2 (UniProt Q9NX18) | 0.063 | -0.03 | 0.068 | -0.085 | 0.02 | -0.163 | 0.09 | 0.102 | -0.013 | 0.091 | -0.042 | -0.183 | 0.07 | -0.111 | 0.082 | 0.057 | 0.002 | -0.125 | -0.051 | 0.006
10 | SLC12A5 (UniProt Q9H2X9) | 0.323 | -0.071 | -0.076 | 0.017 | 0.299 | -0.097 | – | 0.124 | 0.085 | – | 0.089 | 0.001 | 0.028 | 0.027 | -0.07 | – | -0.039 | 0.083 | 0.234 | –
11 | SDHAF4 (UniProt Q5VUM1) | -0.072 | 0.034 | -0.01 | -0.223 | -0.073 | -0.026 | 0.026 | 0.096 | -0.154 | – | 0.033 | -0.047 | 0.153 | 0.181 | 0.003 | – | 0 | -0.038 | 0.091 | –
12 | SAP30 (UniProt O75446) | 0.089 | 0.044 | 0.047 | 0.024 | -0.015 | -0.059 | 0.003 | -0.095 | -0.035 | -0.068 | -0.087 | 0.012 | -0.047 | 0.098 | -0.09 | 0.162 | – | 0.124 | -0.088 | –
13 | SIRT2 (UniProt Q8IXJ6) | 0.083 | -0.02 | -0.029 | 0.016 | 0.036 | -0.012 | 0.069 | 0.017 | 0.065 | 0.168 | 0.042 | -0.015 | -0.002 | 0.072 | -0.048 | 0.002 | -0.099 | -0.032 | -0.009 | -0.001
14 | SCAMP2 (UniProt H3BUB6) | -0.27 | 0.126 | -0.217 | 0.134 | -0.019 | 0.319 | 0.003 | 0.188 | -0.329 | – | 0.085 | 0.128 | -0.011 | 0.317 | 0.166 | – | -0.159 | -0.305 | -0.088 | -0.258
15 | RAB3IL1 (UniProt E9PK89) | 0.031 | -0.22 | 0.093 | -0.035 | – | 0.097 | -0.034 | – | 0.063 | -0.075 | 0.036 | -0.003 | 0.163 | -0.211 | – | 0.154 | -0.099 | – | -0.07 | 0.07
16 | RCOR3 isoform 3 (UniProt Q9P2K3) | -0.019 | 0.084 | -0.011 | -0.046 | -0.145 | 0.14 | 0.013 | 0.011 | 0 | -0.106 | -0.039 | -0.117 | – | -0.061 | 0.105 | -0.015 | 0.091 | 0.104 | -0.047 | -0.065
17 | RNASET2 (UniProt O00584) | 0.012 | -0.155 | -0.013 | -0.021 | -0.046 | -0.097 | -0.081 | 0.035 | -0.028 | 0.024 | 0.033 | -0.35 (active) | 0.027 | 0.08 | 0.045 | 0.01 | -0.011 | -0.037 | -0.013 | -0.149
